In the supplement of paper PMC10681739:

target: T1, ETS1 (UniProt P14921); experiment: TF binding intensity (PBM fluorescence), negative control probe (arbitrary fluorescence units); higher = stronger binding
T1 sequence: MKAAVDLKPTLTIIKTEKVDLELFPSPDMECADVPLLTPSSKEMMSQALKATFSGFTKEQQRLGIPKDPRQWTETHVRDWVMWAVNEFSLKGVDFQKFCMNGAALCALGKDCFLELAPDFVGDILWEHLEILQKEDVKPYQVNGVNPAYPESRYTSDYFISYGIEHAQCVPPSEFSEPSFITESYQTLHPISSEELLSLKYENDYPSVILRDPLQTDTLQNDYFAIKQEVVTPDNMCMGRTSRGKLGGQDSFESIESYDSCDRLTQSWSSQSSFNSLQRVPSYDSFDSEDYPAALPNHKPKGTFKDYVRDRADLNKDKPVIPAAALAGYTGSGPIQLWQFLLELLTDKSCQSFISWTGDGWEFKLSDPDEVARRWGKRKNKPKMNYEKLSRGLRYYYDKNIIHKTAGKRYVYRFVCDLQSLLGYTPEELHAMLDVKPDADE
Experimental: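 gcPBM negative-control 36-bp genomic probes lacking TF binding sites. Each was incubated with recombinant human ETS1 or RUNX1 alone and detected by antibody fluorescence. Values are medians over replicate spots (4 spots for the ETS1-RUNX1 arrays, 3 for the ETS1-ETS1 array). The probes sit in constant array flanks that are not printed.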

Sequence	TF binding intensity
CTTGACAGAGGTATGTGCTAGGATTGAATATGTGGG (protein concentration 10 nM)	131
AGCTTTCCAAGTTTTTGTGGGCAACATCAACTGTTC (protein concentration 1 nM)	486
AGCAGATCATTTGAGCCTGGGAGGCGCACATGGCAG (protein concentration 10 nM)	116
GGCATCTACCTCCCAGGAGCAAGCGGGAGACAGCCC (protein concentration 10 nM)	134
ATAGTACAAGCACTAGTCAAAGCTAGAGGTCACTCT (protein concentration 10 nM)	111
TTATAGGTGAGAGCTACCATGCCTGGTCCTATTTAA (protein concentration 10 nM)	97.6
AAATTCTGTAACCAGTGCTCTTGAGCTGCTTGCTGG (protein concentration 10 nM)	102
ATAATGGAAAGCGAAACCGCAGATTAAGCAGGGACT (protein concentration 1 nM)	398
AAAGGCAGATCTCCAAATCTCCAGGCCTGCTCGTTG (protein concentration 10 nM)	96.1
AAAACAAACAAACCAAACAACACAACAGAAGTTTTC (protein concentration 10 nM)	150
AAACAAAGTAAGCTTTTAAGGACTCTGGTCAGAAAC (protein concentration 10 nM)	101
TCGAGTGGTGAGAAGGAGAAGGAGCGGCTGGGAGGC (protein concentration 10 nM)	137
ACTGATCATCTGAAATGTGGCTAGTGTGAAAATGAA (protein concentration 1 nM)	532
